Source: PubChem BioAssay AID2629 (Broad Institute, 2010)
Values joined by “and” are separate entries in the source; they are usually repeats but may differ in a detail not shown here. Equal entries are not always repeated. The whole screen tested about 320,000 compounds, of which about 1,900 (0.59%) were called active. No stated cut-off is given here; in the data, active means inhibition mostly above about 10% (no sharp cut-off); inactive means mostly below about 6.7%. Shown is part of a subset that was picked to be rich in actives. Where a structure was tested more than once in an assay, its records may differ in their call.

molecular target: Protein LANA1 (Human herpesvirus 8 type P (isolate GK18)) (UniProt Q9QR71); assay: blockers of LANA interaction with H2A/H2B – biochemical, FP readout, HTS, primary screen (AID 2629); settings: cell-free LANA-H2A/H2B peptide, fluorescence polarization, stronger effect = higher value, concentration not given here
Sequence (Q9QR71 whole entry, looked up): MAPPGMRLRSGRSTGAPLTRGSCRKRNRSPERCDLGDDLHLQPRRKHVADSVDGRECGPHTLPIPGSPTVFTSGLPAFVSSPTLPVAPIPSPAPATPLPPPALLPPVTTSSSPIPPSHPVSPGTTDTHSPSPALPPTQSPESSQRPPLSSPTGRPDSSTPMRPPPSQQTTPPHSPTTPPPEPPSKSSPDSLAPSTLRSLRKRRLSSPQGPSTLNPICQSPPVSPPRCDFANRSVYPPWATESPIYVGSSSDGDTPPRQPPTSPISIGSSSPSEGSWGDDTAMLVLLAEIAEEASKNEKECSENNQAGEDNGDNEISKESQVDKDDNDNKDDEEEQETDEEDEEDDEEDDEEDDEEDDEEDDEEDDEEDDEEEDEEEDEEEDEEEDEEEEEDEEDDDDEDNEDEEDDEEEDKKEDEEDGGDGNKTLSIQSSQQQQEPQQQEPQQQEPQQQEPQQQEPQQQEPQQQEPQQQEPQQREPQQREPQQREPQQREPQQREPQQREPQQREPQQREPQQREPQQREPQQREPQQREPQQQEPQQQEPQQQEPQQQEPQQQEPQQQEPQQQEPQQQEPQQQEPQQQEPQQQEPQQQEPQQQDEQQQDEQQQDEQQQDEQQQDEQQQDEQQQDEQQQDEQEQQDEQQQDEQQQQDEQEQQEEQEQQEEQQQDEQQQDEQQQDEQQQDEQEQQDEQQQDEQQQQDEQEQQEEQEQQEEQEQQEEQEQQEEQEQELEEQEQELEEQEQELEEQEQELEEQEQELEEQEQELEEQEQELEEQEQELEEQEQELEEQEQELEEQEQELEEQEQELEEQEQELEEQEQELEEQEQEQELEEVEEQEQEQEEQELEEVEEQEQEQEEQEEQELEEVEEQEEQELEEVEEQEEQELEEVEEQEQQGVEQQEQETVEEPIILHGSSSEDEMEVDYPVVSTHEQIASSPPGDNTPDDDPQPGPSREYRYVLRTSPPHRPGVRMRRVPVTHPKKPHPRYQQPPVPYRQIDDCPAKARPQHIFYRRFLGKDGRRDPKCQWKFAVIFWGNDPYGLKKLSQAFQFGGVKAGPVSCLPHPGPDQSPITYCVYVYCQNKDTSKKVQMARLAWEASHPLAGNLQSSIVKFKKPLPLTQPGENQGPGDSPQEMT

SMILES | inhibition
Cn1c(=O)[nH]c(=O)c2c1nc(NCCCn1ccnc1)n2Cc1cccc(Br)c1 | 17.2% (active)
O=C(Nc1ccccc1C(=O)N1CCCCCC1)c1ccccc1Cl | -5% (inactive)
O=C(NCC1CCCO1)C1CCN(C2CCN(C(=O)C3CCCCC3)CC2)CC1 (stereo unspecified) | 0.649% (inactive)
O=C(CNC(=O)OCc1ccccc1)Oc1cc2oc(=O)cc(-c3ccccc3)c2cc1Cl | 22.2% (active)
CC1(C)CCc2nc(SCc3ccccc3)c(C#N)cc2C1 | -3.11% (inactive)
O=C(OCC(=O)N1CCOCC1)c1ccc2ccccc2c1 | -0.101% (inactive)
Cc1nc(SC(C)C)[nH]c(=O)c1Cc1ccccc1 | 1.02% (inactive)
O=C(NCc1cccs1)C1CCN(S(=O)(=O)c2ccc3c(c2)OCCO3)CC1 | -3.5% (inactive)
CC(C)(C)n1c(=O)[nH]c2c(c1=O)CCC2 | 23.6% (active)
O=C(CCn1nnc2ccccc2c1=O)N[C@@H](Cc1c[nH]c2ccccc12)C(=O)O | -3.09% (inactive)
Oc1ccc(N2CCN(C(=S)NCc3ccccc3)CC2)cc1 | -0.124% (inactive)
CC(CO)(CO)NC(=O)c1ccc(=O)[nH]n1 | 3.9% (inactive)
CC(C)(C)C(=O)c1cnc(Nc2ccccc2)s1 | 54.4% (active)
CCC(=O)N(C)C(c1ccccc1Cl)c1nnnn1-c1c(C)cccc1C (stereo unspecified) | -0.0342% (inactive)
CCC1=C(OC(=O)N(CC)CC)N2C(=O)OC(=NCCc3c[nH]c4ccccc34)[C@]2(C)[C@H]2C1=CC[C@H]1C(=O)N(CC)C(=O)[C@H]12 | 1.67% (inactive)
O=C(NC1CCCCC1)C1CC(=O)N(CCc2ccccc2)C1 (stereo unspecified) | -0.144% (inactive)
COc1ccc(NC(=O)CN(C)C(=O)c2cc(C3CC3)nn2-c2ccccc2)cc1 | -290% (inactive)
CC(C)=N/N=C1/NC(=O)C(Cc2ccccc2)S1 (stereo unspecified) | 0.219% (inactive)
Cc1ccc(S(=O)(=O)N2CCC(Oc3ccc(-n4cnnn4)cc3)CC2)cc1 | -4.09% (inactive)
CCOC(=O)c1[nH]c2ccc(OC)cc2c1NC(=O)N1CCOCC1 | -1.57% (inactive)
CCN(CC(=O)NCc1cccs1)C(=O)/C=C/c1ccc(C)cc1 | -0.65% (inactive)
CC1Cc2cc(/C(O)=C3\C(=O)C(=O)N(CCN4CCOCC4)C3c3ccccc3F)ccc2O1 (stereo unspecified) | -0.116% (inactive)
Cc1cccc(C)c1NC(=O)C1(N(C(=O)c2ccccn2)c2ccc(O)cc2)CCCCC1 | -0.134% (inactive)
O=C(Cc1ccccc1Cl)N1CCOCC1 | -0.189% (inactive)

SMILES | inhibition
CC(=O)c1nnn(-c2ccc(Cl)cc2C#N)c1C | 10.1% (active)
COc1ccc(CCc2nnc(CCC(=O)NCc3cnn(-c4ccccc4C)c3)o2)cc1 | 16.6% (inactive)
O=C(CN1CCN(c2ccccc2O)CC1)NC(=O)NCc1ccccc1 | 2.65% (inactive)
O=C(Cc1ccccc1)NC(=S)Nc1ccc(N2CCCCC2)cc1 | 2.3% (inactive)
CCOc1c2ccc(C(=O)NCc3ccc4c(c3)OCO4)cc2nn1C | 19.6% (active)
C=CCc1cccc2cc(C(=O)OCC)c(=O)oc12 | -5.34% (inactive)
C/C(=N/OC(=O)c1ccc(Br)cc1)c1ccc(C)cc1 | 4.46% (inactive)
NC(=O)CN1CCCC1c1ccc2c(c1)OCCO2 (stereo unspecified) | 2.74% (inactive)
COC(=O)c1ccc(CSc2ccc(S(=O)(=O)N3CCCCC3)cn2)cc1 | -0.0946% (inactive)
NC(=O)C[n+]1cccc(C(N)=O)c1 | -3.37% (inactive)
COc1ccc(/C(C)=N/N2CCOCC2)c(O)c1 | 25.4% (active)
CSCCC(NS(=O)(=O)c1ccc(C)cc1)C(=O)NCCc1c[nH]c2ccccc12 (stereo unspecified) | -5.03% (inactive)
Cc1ccc(S(=O)(=O)N2CCN(C(=O)c3ccccc3-c3nc4ccccc4s3)CC2)c(C)c1 | 5.83% (inactive)
Cc1noc(C)c1COc1ccccc1C(=O)N(C)CC(=O)Nc1cccc(F)c1 | 0.0499% (inactive)
CC(C)COC(=O)n1c(=O)oc2ccc(S(=O)(=O)N3CCCCC3)cc21 | 2.24% (inactive)
O=C(CSc1nc2ccccc2c(=O)n1-c1ccccc1F)N1CCOCC1 | -5.04% (inactive)
Cc1nnc(SC(C(=O)c2ccccc2)c2ccccc2)[nH]c1=O (stereo unspecified) | -2.85% (inactive)
Cc1nc(C)c2c(c1C(F)(F)F)-c1ccccc1C2(F)F | 11.7% (active)
CCCCNc1nc2c(c(=O)[nH]c(=O)n2C)n1CCOc1ccccc1 | -0.364% (inactive)
CCN(CCCCOC(=O)c1ccc(OC)c(OC)c1)C(C)Cc1ccc(OC)cc1 (stereo unspecified) | 8.66% (active)
C[C@@H](C(=O)Nc1ccc2ccccc2c1)[C@@H]1C[C@@]1(C)[C@@H](NC(=O)c1cccnc1)c1ccccc1 | 1.66% (inactive)
CN(CCOc1ccc(CC2SC(=O)NC2=O)cc1)c1ccccn1 (stereo unspecified) | 11.3% (active) and 1.08% (inactive)
O=C(N1CCCC1)C12CC3CC(C1)CC(C(=O)N1CCCC1)(C3)C2 | 15.6% (active)
Cc1ccc(NC(=O)/C(=C\c2ccccc2)NC(=O)c2ccco2)cc1 | 15.5% (active)

SMILES | inhibition
CC(=O)n1cc([C@@H]2C=C(C(=O)N3CCN(Cc4ccc5c(c4)OCO5)CC3)O[C@H](OCc3ccc(CO)cc3)C2)c2ccccc21 | 1.33% (inactive)
C=CC[C@@H](CC(=O)N[C@H](CO)Cc1ccccc1)C(=O)N[C@@H](COC(=O)[C@@H](CC=C)Cc1ccc(F)cc1)Cc1c[nH]c2ccccc12 | -2.42% (inactive)
C=CCC[C@H](Cc1ccc(F)cc1)C(=O)OC[C@@H](Cc1c[nH]c2ccccc12)NC(=O)[C@H](CC=C)CC(=O)N[C@H](CO)Cc1ccccc1 | 145% (active)
O=C(NCCc1ccc(F)cc1)c1ccc2nccnc2c1 | 7.1% (inactive)
COC(=O)C1=C(C(=O)OC)C2(OC1c1ccc(Br)cc1)C(=O)c1ccccc1C2=O (stereo unspecified) | 3.44% (inactive)
COc1cccc(CN2CCN(Cc3ccc4cccc(F)c4n3)CC2CCO)c1 (stereo unspecified) | -3.14% (inactive)
C=CCN(c1ccc(Cl)cc1)S(=O)(=O)c1cccc(C(=O)OCC(=O)N(C)C)c1 | -2.64% (inactive)
COC(=O)[C@H](C(C)C)n1c(C)c(C(C)=O)c(C(C)=O)c1C | -3.34% (inactive)
O=C(CN1CCN(c2ncccn2)CC1)Nc1ccccc1C(F)(F)F | 0.982% (inactive)
O=C(O)c1ccc2c3c(cccc13)C(=O)N(OS(=O)(=O)c1ccccc1)C2=O | 1.71% (inactive)
Cc1ccc2c(c1)N(C(=O)CCC(=O)NCc1cccnc1)CCO2 | -4.82% (inactive)
O=C(C1=C(O)C(=O)N(Cc2ccccc2)C1c1cccnc1)c1ccco1 (stereo unspecified) | 10.9% (active)
CCC(=O)Nc1nnc(S(=O)(=O)N2CCCc3ccccc32)s1 | 3.1% (inactive)
CC(=O)COc1ccc2c(-c3ccccc3)cc(=O)oc2c1 | 4.47% (inactive)
CC1CCN(CCCn2c(SCC(=O)NC3CCCC3)nc3ccccc3c2=O)CC1 | 2.87% (inactive)
COc1cc(C(=O)Nc2ncccc2C)ccc1OCC(=O)N1CCOCC1 | -0.868% (inactive)
COCCCNC(=O)C1CC(=O)N(CCc2ccccc2)C1 (stereo unspecified) | 0.409% (inactive)
FC(F)(F)c1cnc(Oc2ccccc2-c2nnc(-c3ccc(Cl)cc3)o2)c(Cl)c1 | 0.331% (inactive)
CN(CC(=O)Nc1ccc(F)c(F)c1F)C(=O)Cn1cnc2c1c(=O)n(C)c(=O)n2C | 1.35% (inactive)
COc1cc(N/C=C2\CC(=O)NC(C)=C2C#N)cc(OC)c1OC | 1.67% (inactive)
Cc1cccc(NS(=O)(=O)c2ccc(C)c(C(=O)NCc3cccnc3)c2)c1 | -4.62% (inactive)
O=C(O)Cc1csc(-c2cccc(Oc3ccccc3)c2)n1 | -3.8% (inactive) and 4.18% (inactive)
Brc1ccc(C2=CC(c3ccco3)n3ncnc3N2)cc1 (stereo unspecified) | 35% (active)
CC(O)c1ccc(OCCN(C)c2ccccn2)cc1 (stereo unspecified) | 0.184% (inactive)

SMILES | inhibition
Cc1ccccc1-n1cc(CNC(=O)CC2C(=O)NCCN2C/C=C/c2ccccc2)cn1 (stereo unspecified) | -1.56% (inactive)
CCOC(=O)c1[nH]c2ccc(OC)cc2c1NC(=O)CCN1CCN(Cc2ccccc2)CC1 | 38.6% (active)
O=C(O)CC(CC(=O)N1CCOCC1)c1ccccc1 (stereo unspecified) | 4.19% (inactive)
COc1ccc(NC(=O)CCCN2C(=O)C(c3ccccc3)Oc3cccnc32)cc1 (stereo unspecified) | 12.5% (active)
COc1ccc(Cl)cc1N(CC(=O)N/N=C/c1ccc(OCC(N)=O)cc1)S(C)(=O)=O | 0.205% (inactive)
CC(OC(=O)c1ccc2noc(-c3ccccc3)c2c1)C(N)=O (stereo unspecified) | -5.93% (inactive)
CC1Cc2ccccc2N1C(=O)CSc1nnc(C2CC2)n1C (stereo unspecified) | 5.57% (inactive)
COc1cc(C(=S)N2CCOCC2)ccc1O | 9.41% (inactive)
Cc1cccc(C(=O)NCC(=O)OCC(=O)N(C)CC(=O)Nc2ccccc2Cl)c1 | -3.61% (inactive)
COc1cc(OC)c(OC)cc1CN1CCN(C(=O)c2cccc3ccccc23)CC1 | 0.329% (inactive)
CC(C)C1N=C2c3ccccc3N=C(SCC(=O)c3ccc(O)c(O)c3)N2C1=O (stereo unspecified) | 13.1% (active)
O=S(=O)(NC1CCCCC1N1CCCCC1)c1ccc(Cl)cc1 (stereo unspecified) | 9.78% (inactive)
O=C(CNCc1ccc(F)cc1)Nc1ccccc1-c1ccccc1 | -4% (inactive)
CCOC(=O)Cn1c(-c2cccnc2Cl)nc2ccccc21 | 6.09% (inactive)
CCCc1nc2c(C)cc(-c3nc4ccccc4n3C)cc2n1Cc1ccc(-c2ccccc2C(=O)O)cc1 | -5.17% (inactive)
CC(=O)Nc1ccc(Nc2cc(C)nc(Nc3ccc(NC(C)=O)cc3)n2)cc1 | -0.44% (inactive)
CN(Cc1ccc(CNC[C@H]2O[C@@H](n3cnc4c(N)ncnc43)[C@H](O)[C@@H]2O)o1)S(C)(=O)=O | 1.32% (inactive)
COC(=O)C(C)n1cnc2c(nnn2-c2ccc(F)cc2)c1=O (stereo unspecified) | -1.75% (inactive)
CCOc1ccc2nc(N(CCCN(C)C)C(=O)c3ccc(C(=O)c4ccccc4)cc3)sc2c1 | 2.47% (inactive)
COc1ccc(C(=O)NC2CC2)cc1OC1CCN(Cc2cnn(C)c2)CC1 | 2.53% (inactive)
Cc1ccc2c(c1)N(CC(=O)NCCCN1CCCCC1)C(=O)c1cccnc1O2 | 3.43% (inactive)
CCCCCCCCCCOC(=O)Cn1c(COc2ccc(C)cc2)[n+](C)c2ccccc21 | 15.8% (active)
O=C(COc1ccc(Cl)cc1)NCCSc1ccccc1 | -4.08% (inactive)
Cc1nn(C)cc1N1C(=O)c2cccc3c(N)ccc(c23)C1=O | 101% (active)
